# Sfp inh = blocks B. subtilis Sfp PPTase activity. Potency, µM, for the others: largest response in the series, negative = inhibition, usual class: inhibitors. AID 1490. hit rate 3.5% among 310,000. Biochemical Sfp PPTase activity, qHTS. Q9F4F7;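 also: the enzyme is Sfp with the accession as filed and its product quenches rhodamine fluorescence; 0% = enzyme reaction without inhibitor and -100% = no enzyme wells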
#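 Fluorescence-quenching assay with 15 nM Sfp, 5 uM rhodamine-CoA and 12.5 uM BHQ-2-labelled ybbR peptide in pH 7.6 Hepes/MgCl2 buffer. Enzyme was pre-incubated with compound for 15 min at room temperature. Rate was taken from the 30-min fluorescence change (525/598 nm).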
# VP16 counter = Gal4-VP16 reporter inhibition counter-screen; hit rate 3.5% among 310,000; AID 2546; Potency, µM (top dose mostly 53.6 µM), inactives show at the highest dose activity, negative = inhibition, hits mostly inhibitors; Drosophila S2 Gal4-VP16 UAS-luciferase, luminescence, 20 h;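 also: Gal4-VP16 expression switched on by copper sulfate through the metallothionein promoter; nearly all actives have a fitted effect of over 50% in size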
# ALDH1A1 block = blocks purified human ALDH1A1 activity | Potency, µM (highest dose often 75.3 µM), for the others: top-dose activity, negative = inhibition, usual class: inhibitors | Purified ALDH1A1, NADH fluorescence, propionaldehyde substrate | AID 1030 | hit rate 7.3% among 220,000; active = well fitted inhibition curve with a large enough effect, not every such curve was filed as active; inconclusive = small, poorly fitted or top-dose-only effect, or another doubt; inactive = no such curve, though single readings can be large or run the other way;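 also: plate controls were no enzyme wells and a reference inhibitor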
# RORgamma inh = blocks mouse ROR gamma transcriptional activity | P51450 | Drosophila S2 Gal4-RORgamma UAS-luciferase reporter, 20 h | Potency, µM (series often up to 53.6 µM), inactives show top-dose activity change, negative = inhibition, usual class: inhibitors | hit rate 5.4% among 310,000 | AID 2551; also: nearly all actives have a fitted effect of over 60% in size
# Target sequence (P51450 whole entry, looked up, the tested form may be a part): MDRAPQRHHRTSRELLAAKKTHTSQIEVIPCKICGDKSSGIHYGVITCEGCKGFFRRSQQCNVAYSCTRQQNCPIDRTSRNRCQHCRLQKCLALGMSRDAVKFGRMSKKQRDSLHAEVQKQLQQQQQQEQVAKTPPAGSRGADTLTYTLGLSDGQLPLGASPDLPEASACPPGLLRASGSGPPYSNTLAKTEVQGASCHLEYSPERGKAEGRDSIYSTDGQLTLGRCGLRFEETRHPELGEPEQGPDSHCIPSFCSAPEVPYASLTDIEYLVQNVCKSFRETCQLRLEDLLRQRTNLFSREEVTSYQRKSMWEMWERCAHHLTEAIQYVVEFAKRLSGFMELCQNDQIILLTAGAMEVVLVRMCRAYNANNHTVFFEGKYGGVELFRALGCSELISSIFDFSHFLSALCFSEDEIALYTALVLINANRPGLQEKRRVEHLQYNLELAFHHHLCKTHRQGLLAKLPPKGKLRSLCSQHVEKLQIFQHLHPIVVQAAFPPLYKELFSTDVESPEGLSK
#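 A Gal4/UAS one-hybrid system in insect cells: metallothionein-promoter Gal4–ROR gamma fusion plus Photinus luciferase reporter. Copper sulfate 700 uM final, 20 hr ambient incubation, luminescent detection after 10 min with reagent.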
# PLK1 PBD block = inhibitors of human PLK1 polo-box domain binding; P53350; Plk1 PBD binding of FITC phosphopeptide, fluorescence polarization; Potency, µM, for the others: max response, negative = inhibition, usual class: inhibitors; hit rate 2.8% among 360,000; also: series mostly up to about 57 µM; nearly all actives have a fitted effect of over 65% in size
# Starred values were filed as active, the others as inactive; ? = inconclusive; / = not tested or not shown; [ ] = remark or other dose. Compounds with a hit are over-represented: about 12% of the library has one in this group of screens. Unless noted, calls follow the shape of the dose curve; as a rule, active = well fitted curve in the direction sought with a large enough effect; inconclusive = small, poorly fitted or top-dose-only effect, or another doubt; inactive = no such curve, though single readings can be large; an effect the other way counts as inactive or inconclusive. Unless noted, % is scaled to controls: 0 for no effect and ±100 for the full control effect; potency is read from the fitted curve at half-maximal effect.
SMILES,Sfp inh,VP16 counter,ALDH1A1 block,RORgamma inh,PLK1 PBD block
COCCSc1ncnc2c1oc1nc3c(cc12)COC(C)(C)C3,-21.7%,-11.2%,6.31µM*,0.5%,-0.5%
COc1ccc(C2=NCCc3cc(OC)c(OC)cc32)cc1OC,1.4%,6.31µM*,2.9%,-7.0%,0.4%
C[n+]1ccn(CC(=O)c2cccs2)c1,20.3%,-6.3%,/,10µM*,-12.3%
OC[C@@H](O)[C@@H](O)CCc1ccccc1,19.1%,-2.0%,-1.5%,1.6%,/
Cn1cc(C(=O)C(=O)NC2CCCCC2)c2ccccc21,-1.6%,17.3%,/,-12.2%,-11.8%
Cc1nc(CN(C)Cc2nc(Cc3ccccc3Cl)no2)cs1,12.2%,-1.9%,-2.5%,-16.4%,-14.4%
Cc1ccc(NC(=O)CSc2nnc(NC(=O)C(C)C)s2)c(C)c1,14.4%,-4.4%,/,6.7%,-2.2%
S=C(Nc1ccccc1)Nc1ccc(OCc2ccc(Cl)cc2Cl)cc1,-8.1%,7.08µM*,?,1.41µM*,-19.1%
O=C1C=Cc2ccccc2/C1=C/c1[nH]c(=O)[nH]c1O,-18.1%,?,/,6.31µM*,3.6%
COc1ccc(CCC(=O)OCC(=O)Nc2c(C)n(C)n(-c3ccccc3)c2=O)cc1,/,/,/,/,1.8%
CC(=O)N1CC=CC1(C)C(=O)NCC1CC1 (centres undefined),18.5%,16.7%,?,6.7%,/
COc1ccc(NC(=O)N[C@H]2C=C[C@@H](CC(=O)NC3CCC3)O[C@@H]2CO)cc1,/,/,/,/,2.7%
O=C(CN1CCN(CC(=O)Nc2ccccc2C(F)(F)F)CC1)Nc1ccccc1F,5.2%,-4.8%,25.1µM*,-16.9%,-2.6%
Cc1cc(-n2c(C)cc(C(=O)CSc3nc(N)cc(=O)[nH]3)c2C)no1,?,22.4µM*,-0.9%,?,-18.0%
C[C@@H](NCc1cc(Br)cc2[nH]c(=O)c(=O)[nH]c12)P(=O)(O)O,?,0.7%,0.9%,0.6%,/
CCN(CC)/[N+]([O-])=N/Oc1cc(O/N=[N+](\[O-])N(C)C)c([N+](=O)[O-])cc1[N+](=O)[O-],-20.4%,-3.6%,/,?,/
O=C1NC[C@H](CCCCN2CCN(CCC3CCCCC3)C(=O)C2=O)N(CC2CCCCC2)C1=O,/,/,/,/,-7.4%
CC(=O)NC(c1ccccc1)c1cccnc1 (centres undefined),0.2%,1.1%,-2.2%,-0.1%,-9.7%
Cn1c(=O)c(-c2ccc(F)cc2)nc2cnc(Nc3ccccc3)nc21,6.6%,-14.4%,7.4%,-36.6%,/
N[C@@H](Cc1cc(CP(=O)(O)O)cc(-c2ccccc2Cl)c1)C(=O)O,8.91µM*,-6.5%,-0.1%,1.3%,/
N#CC(C(=O)C1CCCCC1)c1nc2ccccc2[nH]1 (centres undefined),19.5%,7.94µM*,?,3.55µM*,-1.0%
CCOc1ccccc1NC(=O)NCCc1c[nH]c2ccccc12,4.9%,4.3%,/,34.6%,3.8%
Cc1ccc2c(c1)Cc1nc3ccccc3nc1-2,3.5%,14.1µM*,?,10µM*,5.0%
CC/C(=C(/c1ccccc1)c1ccc(OCCN(C)C)cc1)c1ccccc1,50.1µM*,?,/,-40.4%,/
Cc1ccc2[nH]c(=O)c(CN(Cc3nnnn3Cc3ccccc3)C3CCCC3)cc2c1,-25.0%,-0.2%,20µM*,24.3%,-9.3%
SMILES,Sfp inh,VP16 counter,ALDH1A1 block,RORgamma inh,PLK1 PBD block
S=C1Cc2ccccc2N1,3.16µM*,-92.2%,/,?,11.9µM*
CCOC(=O)c1cc(C)sc1NC(=O)C(c1ccccc1)c1ccccc1,-2.4%,-7.3%,10.3%,?,-3.9%
O=C(NCc1ccco1)[C@@H]1CSC2c3ccccc3C(=O)N21 (some centres undefined),35.5µM*,2.3%,-4.4%,?,-27.1%
NS(=O)(=O)c1ccc(NC(=O)CN2CCN(S(=O)(=O)c3ccc(F)cc3)CC2)cc1,13.1%,-4.2%,/,?,4.74µM*
C/C(CCC(C)C)=N\Nc1cc(C)c2ccccc2n1,28.2µM*,-24.9%,?,?,4.1%
Cc1cc(Cl)c(OCCOCCN2CCCCC2)c(Br)c1,63.1µM*,?,?,-53.6%,-10.9%
Cc1cccc(/C=N/n2c(C)nc3ccccc3c2=O)c1,7.4%,7.2%,/,16.2%,-2.5%
CCN(CC)S(=O)(=O)c1ccc2oc(C(=O)O)c(C)c2c1,19.0%,1.3%,11.2%,11.6%,-6.1%
O=C(CCN1CCCCC1)Nc1cccc(Cl)c1,5.5%,0.7%,16.9%,-23.0%,26.7µM*
COCCOC(=O)C1=C(C)NC(C)=C(C(=O)OC/C=C/c2ccccc2)C1c1cccc([N+](=O)[O-])c1 (centres undefined),10.6%,?,/,?,/
COc1ccc(C(C)=O)cc1CSc1nnc(-c2ccc(Cl)cc2)n1-c1ccccc1,-11.5%,15.8µM*,10µM*,?,-12.6%
CSc1nc2c(c(=O)[nH]1)C(c1ccccc1Cl)CC(=O)N2 (centres undefined),29.3%,-6.4%,12.6µM*,12.6%,-12.0%
O=c1c2ccccc2[nH]c(=S)n1CCN1CCCCC1,-3.6%,-5.1%,/,-15.8%,-1.9%
COc1ccc(CNC(=S)N2CCN(Cc3ccccc3)CC2)cc1,-22.8%,2.8%,/,-13.1%,-19.5%
CCOc1cc(C(=S)N2CCOCC2)ccc1OS(=O)(=O)c1ccc(NC(C)=O)cc1,2.8%,?,6.0%,?,-10.8%
CCCC(C)NC(=O)c1sc2nc3n(c(=O)c2c1C)CCC3 (centres undefined),19.2%,22.8%,0.1%,29.2%,-4.4%
O=C1Nc2ccccc2-n2nnnc2C1N1CCN(CCN2CCOCC2)CC1 (centres undefined),/,/,/,/,-1.0%
Cn1nnc(NC(=S)NC(=O)c2cc3ccccc3o2)n1,50.1µM*,6.31µM*,/,1.12µM*,?
CC1(C)CC(=O)C(C=NCCN2CCOCC2)=C(O)C1,11.0%,-13.1%,?,-4.0%,-10.0%
CCC(C)NC(=O)CSc1nc2cc3c(cc2c(=O)n1Cc1ccco1)OCO3 (centres undefined),-26.6%,7.6%,?,1.1%,-4.2%
O=C(O)c1cc(-c2ccc(/C=N/Nc3ccc(Cl)cc3)o2)ccc1Cl,-21.5%,-5.0%,?,?,29.9µM*
Cc1ccc(NC(=O)COC(=O)C(NS(=O)(=O)c2ccc(Cl)cc2)C(C)O)c(Br)c1 (centres undefined),1.3%,7.2%,3.55µM*,15.2%,-8.4%
Brc1ccc2nc(-c3cccs3)c(NCC3CCCO3)n2c1 (centres undefined),-29.2%,-10.6%,7.94µM*,?,2.6%
Cc1noc(C)c1-c1nccc(-n2ccnc2)n1,-0.4%,-9.6%,2.7%,-17.4%,/
CCOC(=O)N1CCN(c2nnnn2-c2ccccc2)CC1,27.8%,-4.5%,?,-11.3%,-8.8%
O=C(NNC(=S)Nc1ccccc1)NNC(=S)Nc1ccccc1,6.6%,-18.8%[10 µM],?,-19.5%,-11.9%
CCCN(CCC)S(=O)(=O)c1ccc(C(=O)Nc2ccc(S(=O)(=O)Nc3nnc(CC)s3)cc2)cc1,17.7%,-8.2%,/,23.9%,?
CCOC(=O)[C@]12CCCC=C1N(Cc1ccc3c(c1)OCO3)C(=O)[C@H](CC(=O)NCCC(C)C)C2,/,/,/,/,-6.3%

# Screening data as filed in PubChem BioAssay.
